# Source: PubChem
# aSyn yeast inh – inhibitors of alpha-synuclein toxicity in yeast; actives 0.14% (n = 370,000); Yeast expressing alpha-synuclein, growth rescue, BacTiter-Glo, 24 h; Potency, µM (highest dose often 46.1 µM), usual class: activators; further: nearly all actives have a fitted effect of over 65% in size
#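 Readout is rescue of growth in alpha-synuclein-expressing yeast, so inhibitors of toxicity appear as activators. Growth after 24 hr at 30 deg C in galactose medium is quantified by luminescence.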
# Mito fusion yeast – blocks mitochondrial division or promotes mitochondrial fusion; AID 485298; Potency, µM (series often up to 46.1 µM), most hits filed as activators; S. cerevisiae fusion-defective mutant growth rescue, CellTiterGlo 48 h; actives 0.23% (n = 320,000); further: nearly all actives have a fitted effect of over 45% in size
#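 Compounds are tested for their ability to restore growth of mitochondrial fusion-defective yeast strains at non-permissive 37C in YPEG medium over 48 hours. Viability is quantified by luciferase luminescence.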
# Abeta rescue – compounds reversing amyloid beta toxicity in yeast | yeast expressing A-beta42, growth rescue, OD600, 48 h; response scale: 0% DMSO, 100% iron-clioquinol control | Potency, µM (series often up to 46.1 µM), most hits filed as activators | actives 0.063% (n = 410,000) | AID 1347071; further: nearly all actives have a fitted effect of over 55% in size
#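 Growth rescue measured by 600 nm absorbance after 48 h yeast culture at 30 C with compound. Values normalized between DMSO and an equimolar ferric chloride plus clioquinol control.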
# FUS suppressor – rescues growth of FUS-expressing yeast; S. cerevisiae FUS-expressing, growth rescue, OD600, 24 h; Potency, µM (series often up to 76.6 µM), hits mostly activators; actives 0.24% (n = 390,000); further: nearly all actives have a fitted effect of over 55% in size
#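 Compound concentration series was pinned onto galactose-induced FUS-expressing yeast seeded at OD 0.005. Plates sat 24hr at 30C; absorbance at 600 nm gave growth. DMSO served as background control.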
# TDP43 rescue – rescues yeast growth from TDP-43 toxicity. actives 1.8% (n = 410,000). TDP-43 expressing yeast growth rescue, BacTiter-Glo, 24 h. Potency, µM (doses to about 46.1 µM), usual class: activators; further: nearly all actives have a fitted effect of over 50% in size
#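 Luminescence from BacTiter-Glo reports growth of TDP-43-expressing yeast after 24 hr at 30 deg C with compound. Cells were raffinose-pregrown to mid-log, then seeded in galactose medium at OD600=0.02.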
# A number is an active result; – = inactive; ? = inconclusive; · = not tested or not shown; ! = not active in a repeat; [ ] = another dose, or the depositor's remark. The list is not random: actives were taken first. Their share in the collection is about 2.2%. The call rests on the fitted dose curve; in most records, active means well fitted curve in the direction sought with a large enough effect; inconclusive means small, poorly fitted or top-dose-only effect, or another doubt; inactive means no such curve, though single readings can be large; an effect the other way counts as inactive or inconclusive.
SMILES,aSyn yeast inh,Mito fusion yeast,Abeta rescue,FUS suppressor,TDP43 rescue
C/C(=N\OC(=O)c1ccc(F)cc1)c1sc(-c2ccccc2)nc1C,–,–,–[9.22 µM],–,–
COc1ccc(OC)c(CC2C(=O)Nc3ccc(Br)cc32)c1 (stereo not drawn),·,·,–,?,?
CCCN1CNc2c(c(=O)[nH]c(=S)n2CCc2ccccc2C)C1,–,·,·,·,·
COc1cccc(N2CCN(C3CC(=O)N(c4ccc(C)c(Cl)c4)C3=O)CC2)c1 (stereo not drawn),–,–,–,–,–
CN(C)c1ccc(/C=N\NC(=S)SCN2C(=O)C3CCC(C)(C2=O)C3(C)C)cc1 (stereo not drawn),–,–,?,–,13µM
c1ccc(CSC2=NNC(c3ccccn3)S2)cc1 (stereo not drawn),5.6µM,–,–,–,–
O=[N+]([O-])c1cccc(/C=N\N=C2c3ccccc3-c3ccccc32)c1O,–,?,–,·,–
Cc1nn(-c2ccccn2)c2c1-c1nc(N)sc1CC2,13µM,·,·,·,·
O=C1N(Cc2ccccc2Cl)c2ccccc2C1(O)c1c[nH]c2ccccc12 (stereo not drawn),·,·,–,?,16µM
CCCn1nc(C(=O)NCC2COc3ccccc3O2)c2ccccc2c1=O (stereo not drawn),–[1.84 µM],–,–,–,22µM
COc1cccc(C(NC(C)=O)c2nc(-c3ccc4ccccc4c3)cs2)c1 (stereo not drawn),?,·,–,?,?
COc1cccc(CNCCSc2nnnn2-c2ccccc2)c1OC,·,·,–,–,–[9.22 µM]
CC(C)N(C(=O)[C@H]1C[C@H](CC(=O)NCc2ccco2)C(=O)N2CCc3c([nH]c4ccc(Cl)cc34)[C@]12C)C(C)C,–,·,–,?,35µM
C=CCNC(=S)NN=C1CCCCCCC1,–,–,8.9µM,–,–
O=C(NCCc1ccccc1)OCc1cn(-c2ccc(Cl)cc2)nn1,·,·,·,–,·
Cc1ccc(CSc2ccc3nnc(-c4cccnc4)n3n2)cc1,–,–,–,–,–
CNC(=O)C[C@H]1CC[C@H]2[C@@H](COc3ccc(NC(=O)Nc4ccccc4)cc3C(=O)N2C)O1,·,·,·,–,·
Cc1ccc2nc(COc3ccccc3NC(=O)c3ccccc3F)cc(=O)n2c1,·,·,–,–,–
O=C(CC(=O)c1ccccc1O)c1cccc(F)c1,13µM,–,–,·,–
Cc1ccc(C)c(NC(=O)c2cnc(N3CCCC3)nc2C)c1,·,·,–,–,14.1µM
O=[N+]([O-])c1ccc(-c2c(-c3ccccc3)ncc3cc(F)ccc23)cc1,–,?,–,?,–
CCCCCCCCN1C(=O)[C@@H](CC(=O)NCCCN2CCCC2=O)C[C@@]2(C(=O)OC)C1=C[C@H](C(C)C)O[C@@H]2C1CC1,·,·,·,17.8µM,·
Cc1sc2ncnc(NCc3cccs3)c2c1C,–,–,–,–,17.8µM
CCCCOc1ccc(C(=O)NC2CCCCN(Cc3ccccc3C)C2=O)cc1 (stereo not drawn),·,·,·,–,·
CCOC(=O)[C@]12CCCCC/C=C\1N(CCc1ccc(Cl)cc1)C(=O)[C@H]2CC(=O)NCCC(C)C,·,·,·,–,·
SMILES,aSyn yeast inh,Mito fusion yeast,Abeta rescue,FUS suppressor,TDP43 rescue
COc1ccccc1N1CCN(C(=O)c2ccc(-c3nc4ccccc4s3)o2)CC1,–[1.84 µM],–,–,?,22.4µM
Nc1nonc1C(=O)N/N=C/c1cc(Br)ccc1O,?,–,10µM,–,2.82µM
COc1ccc(NS(=O)(=O)c2ccc3[nH]c(=O)ccc3c2)cc1OC,·,·,–,–,–[9.22 µM]
CN(Cc1ccccc1)C(=O)CCn1c(=O)oc2ccccc21,–,–,–,–,–
COc1ccc(C(=O)/C=C/c2ccc3c(c2)OCCO3)cc1,–,–,–,–,20µM
N#Cc1ccc(C(=O)N(Cc2ccco2)Cc2cccs2)cc1,–,·,·,·,·
CS(=O)(=O)N(Cc1nc(-c2ccc(F)cc2)no1)c1ccccc1Cl,–,–,–,–,22µM
CC(CCl)n1c(=O)c2ccccc2n1C(=O)c1ccccc1 (stereo not drawn),–,·,–,–,11µM
Cc1cccc(NC(=O)C(NS(=O)(=O)c2ccc3c(c2)oc(=O)n3C)C(C)C)c1 (stereo not drawn),·,·,–,–,–
CC(C)c1ccc(Nc2nc(NCc3ccco3)nc(N3CCOCC3)n2)cc1,–,–,–,–,16µM
FC(F)(F)Oc1ccc(Cn2ccc3ccc(-c4ccc5ccn(Cc6ccc(OC(F)(F)F)cc6)c5c4)cc32)cc1,·,·,·,–,·
O=C(O)c1[nH]c2ccccc2c1NS(=O)(=O)c1ccc(F)cc1,–,35µM,–,–,–
COCn1c(-c2ccc(OC)cc2)nc2ccccc21,–,–,–,–,–
O=C(CCn1c(=O)c2cccn2c2cccnc21)N1CCN(c2cccc(Cl)c2)CC1,–,–,–,–,20µM!
O=C(NCc1ccccc1)c1cc(C2CCCN(C(=O)CCc3ccccc3)C2)on1 (stereo not drawn),–,·,–,–,–
COc1ccc(CN(C)S(=O)(=O)c2nnc(NC(=O)C(C)C)s2)cc1OC,·,·,–,–,–
COc1ccc(-c2cc3nc(C)c(CCC(=O)NCCc4ccc(Cl)cc4)c(C)n3n2)c(OC)c1,·,·,–,–,–
COc1ccc(-c2csc(C)n2)cc1Br,–,–,–,–,11µM
Cc1cc(C)nc(NC(=NCCc2c[nH]c3ccc(Cl)cc23)NC(=O)c2ccccc2C)n1,0.56µM,·,–,–,–
CCOc1ccccc1NC(=S)NC(=O)c1ccco1,–,–,?,–,14µM
COc1ccc(O)c(-c2cc(-c3ccc(F)cc3)n[nH]2)c1,–,–,–,–,?
CCN(CC)c1ccc(-c2nnc(SCC(=O)NCc3ccco3)n2CC)cc1,–,·,·,·,·
CC(=O)CSc1ncnc2sc3c(c12)CCC3,?,–,–,–,25µM
O=C(Nc1ccc(Br)c(C(F)(F)F)c1)c1ccccc1,–,22.4µM,–,·,8.91µM
Cc1ccccc1NCC(=O)N/N=C/c1ccc[nH]1,·,·,·,–,·
SMILES,aSyn yeast inh,Mito fusion yeast,Abeta rescue,FUS suppressor,TDP43 rescue
COc1ccc(C(=O)NCc2ccc3c(c2)CCN3C(=O)c2ccc(Cl)cc2)c(OC)c1,·,·,–,–,–
CC1CC(=O)c2c(cc3c(-c4c(O)cc(O)c5c(O)c6c(cc45)OC(C)CC6=O)c(O)cc(O)c3c2O)O1 (stereo not drawn),–,–,–,–,35.5µM
O=C(NCc1ccco1)c1ccc2c(c1)N(Cc1ccccc1)C(=O)c1ccccc1S2,·,·,–,32µM,–
CSc1nc(N)c2ncn([C@@H]3O[C@H](COP(=O)(O)OP(=O)(O)O)C(O)[C@H]3O)c2n1 (stereo partly drawn),–,–,·,·,·
O=C(COc1ccccc1)N(Cc1cccnc1)c1nc2ccc(Cl)cc2s1,·,·,–,–,16µM
COc1cccc(OC)c1C(=O)NCCc1csc(-c2ccc(Cl)cc2)n1,·,·,–,–,22µM
Cc1nn(-c2ccccc2)c(N)c1N=Nc1ccccc1,–,?,–,–,?
CC(C)c1ccc(S(=O)(=O)NCc2ccc3c(c2)OCO3)cc1,–,–,–,–,11µM
